For 39 compounds, inhibition of viability and viability decrease (inhibition) results are on record in PubChem BioAssay.

Each structure is given as a SMILES string. A number with no mark means an inactive call. Active and inactive are the calls of the source.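 The calls were made as follows, unless noted: active = compounds that lower viability of the colon cancer cells in the luminescence readout, with no numeric limit stated; inactive = the rest.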

One test can be described thus: HCT116 colon cancer cell growth inhibition, primary screen, CellTiter-Glo luminescence, NPC library (AID 1117342;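 active = compounds that lower survival of HCT116 colon cancer cells in the luminescence readout, no numeric limit stated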). As to conditions: at 20 µM (top of the series). For orientation: In ATP-based viability assays light output follows the ATP content of the culture.
For `CCC(=O)Nc1ccc(O)cc1`, the inhibition of viability is 12.2%.
On to `COC(=O)c1cc(S(C)(=O)=O)ccc1OC`, for which the inhibition of viability was 6.4%.
On the same count and under the same terms, next, `Cc1cccc(N(C)C(=S)Oc2ccc3c(c2)CCC3)c1`: 55.5% (active).
Same read-out and setting: next, `Nc1c(N=Nc2ccc(-c3ccc(N=Nc4cc(S(=O)(=O)O)c5ccccc5c4N)cc3)cc2)cc(S(=O)(=O)O)c2ccccc12`: -132%; `CCOC(=O)CN1CCCC1=O`: -0.8% (active).
`COC(=O)[C@H]1[C@H]2C[C@@H]3c4[nH]c5cc(OC)ccc5c4CCN3C[C@H]2C[C@@H](OC(=O)COc2ccc(OC)cc2)[C@@H]1OC`: the inhibition of viability is 33.6%.
Consider `CCCCN(CCCC)C(C(N)=O)c1ccc(OC)cc1` (stereo not drawn), for which the inhibition of viability was 30.2%.
On the same count and under the same terms, the figure for `CN[C@@H]1[C@@H](O)[C@@H](O[C@@H]2[C@H](O)[C@H](O[C@H]3OC(CN)=CC[C@H]3N)[C@@H](N)C[C@H]2N)OCC1(C)O` (stereo partly drawn) is -0.03%; for `COc1ccc2c(c1)c(CC(=O)OC/C=C(\C)CC/C=C(\C)CCC=C(C)C)c(C)n2C(=O)c1ccc(Cl)cc1` it is 4.5%; for `CCc1ccc(C(=O)C(C)CN2CCCCC2)cc1` (stereo not drawn) it is 19.2%.
The same measure, in the same setting: the figure for `O=C(O)c1cc(O)c2c(c1)[O][Bi][O]2` is 4.4%; for `CCN(CC)CC(=O)Oc1ccc(NC(C)=O)cc1` it is 1.8%; for `C/C=C/c1ccc(O)c(OC)c1` it is 8.25%.
Same read-out and setting: next, `O=C(/C=C/c1ccc(O)c(O)c1)O[C@@H]1C[C@@](OC(=O)/C=C/c2ccc(O)c(O)c2)(C(=O)O)C[C@@H](O)[C@@H]1O`: 6.6%; `CCCc1c2oc(C(=O)O)cc(=O)c2cc2c(=O)cc(C(=O)O)n(CC)c12`: 18.2%.
On to `Nc1ccc(C(=O)N2CC3CC(CN(Cc4ccccc4)C3)C2)cc1`, for which the inhibition of viability was 23.2%.
On the same count and under the same terms, next, `Nc1ccc(S(=O)(=O)NCc2ccccc2)cc1`: -18.3%; `Cc1ccccc1C(=O)Nc1ccc(C(=O)N2CCCC(N(C)C)c3ccccc32)cc1` (stereo not drawn): 80.2% (active).
As for `CCCCCCCCCCCCCCCC[N+](C)(C)Cc1ccccc1`, the inhibition of viability was 99.2% (active).
The same measure, in the same setting: next, `O=C(CCCCCCCCC#CI)Oc1ccccc1`: -7.3%.
On the same count and under the same terms, the figure for `CCCCOC(=O)CCCCCCCCC(=O)OCCCC` is 13.3%.
Turning to `CCN1/C(=C/C=C/c2sc3ccccc3[n+]2CC)Sc2ccccc21`, the inhibition of viability was 98.8% (active).
As for `CCN1CCCC1=O`, the inhibition of viability was -2.03%.
Take `CO[C@@H]1[C@@H](O[C@@H]2O[C@H](C)[C@@H](O[C@H]3C[C@@](C)(O)[C@@H](O)[C@H](C)O3)[C@H](N(C)C)[C@H]2O)[C@@H](CC=O)C[C@@H](C)[C@@H](O[C@@H]2CC[C@H](N(C)C)[C@@H](C)O2)/C=C/C=C/C[C@@H](C)OC(=O)C[C@H]1OC(C)=O`: the inhibition of viability is 23.2%.
Same read-out and setting: next, `O=C1OC2(c3ccccc31)c1cc(Br)c(O)c(Br)c1Oc1c2cc(Br)c(O)c1Br`: 7.8%; `CC(C)[C@H](N)C(=O)O`: 1.3%.
Same read-out and setting: next, `CCCCCC[C@@H](CCC)C(=O)O`: 17.7%.
Still for that read-out and setting: next, `CC(=O)SCC(CC(=O)c1ccc(C)cc1)C(=O)O` (stereo not drawn): -12.2%; `OC1(c2ccc(Cl)cc2)CCNCC1`: 23.2%; `Oc1cc(O)cc(O)c1`: -0.5%.
Turning to `CN(C)[C@@H]1C(=O)C(C(N)=O)=C(O)[C@@]2(O)C(=O)C3=C(O)c4c(O)cccc4C[C@H]3C[C@@H]12`, the inhibition of viability was 75.5% (active).
The same measure, in the same setting: the figure for `C#C[C@]1(O)CC[C@@H]2[C@@H]3CCC4=CCCC[C@@H]4[C@H]3C(=C)C[C@@]21CC` is 99% (active).
Same read-out and setting: the figure for `CCc1cc2cc(OC)c(OC)cc2c(Cc2ccccc2)n1` is 41.3%; for `O=C1Nc2ccccc2C1(c1ccc(O)cc1)c1ccc(O)cc1` it is 71.7% (active).
On the same count and under the same terms, the figure for `NC(=O)NS(=O)(=O)c1ccc(Cl)cc1` is 2.5%; for `O=Cc1ccc(O)c(O)c1O` it is 44.2%; for `O=C(Nc1ccc(Cl)cc1)Nc1ccc(Cl)c(C(F)(F)F)c1` it is 99.3% (active).
Turning to `CCOC(=O)C(C#N)=C(c1ccccc1)c1ccccc1`, the inhibition of viability is 26.4%.
On the same count and under the same terms, the figure for `CCCCCOc1ccccc1/C(=C\SC)n1ccnc1` is 61.1% (active).

A short description of a further test: reduced SW480 viability measured with CellTiter-Glo, NPC library, primary (AID 1117343). The following applies: CellTiter-Glo luminescence; at 20 µM (top of the series).
For the compound `CCC(=O)Nc1ccc(O)cc1`, the viability decrease (inhibition) was 27%.
Regarding `COC(=O)c1cc(S(C)(=O)=O)ccc1OC`, the viability decrease (inhibition) is -3.4%.
Still for that read-out and setting: the figure for `Cc1cccc(N(C)C(=S)Oc2ccc3c(c2)CCC3)c1` is 42.6%.
Same read-out and setting: the figure for `Nc1c(N=Nc2ccc(-c3ccc(N=Nc4cc(S(=O)(=O)O)c5ccccc5c4N)cc3)cc2)cc(S(=O)(=O)O)c2ccccc12` is -0.2%; for `CCOC(=O)CN1CCCC1=O` it is -15.1%; for `COC(=O)[C@H]1[C@H]2C[C@@H]3c4[nH]c5cc(OC)ccc5c4CCN3C[C@H]2C[C@@H](OC(=O)COc2ccc(OC)cc2)[C@@H]1OC` it is -12.3%.
Same read-out and setting: the figure for `CCCCN(CCCC)C(C(N)=O)c1ccc(OC)cc1` (stereo not drawn) is 10.2%; for `CN[C@@H]1[C@@H](O)[C@@H](O[C@@H]2[C@H](O)[C@H](O[C@H]3OC(CN)=CC[C@H]3N)[C@@H](N)C[C@H]2N)OCC1(C)O` (stereo partly drawn) it is -9.1%; for `COc1ccc2c(c1)c(CC(=O)OC/C=C(\C)CC/C=C(\C)CCC=C(C)C)c(C)n2C(=O)c1ccc(Cl)cc1` it is 8.2%.
For the compound `CCc1ccc(C(=O)C(C)CN2CCCCC2)cc1` (stereo not drawn), the viability decrease (inhibition) is 7.4%.
On the same count and under the same terms, next, `O=C(O)c1cc(O)c2c(c1)[O][Bi][O]2`: 26.3%; `CCN(CC)CC(=O)Oc1ccc(NC(C)=O)cc1`: 2.2%; `C/C=C/c1ccc(O)c(OC)c1`: 51.6% (active).
As for `O=C(/C=C/c1ccc(O)c(O)c1)O[C@@H]1C[C@@](OC(=O)/C=C/c2ccc(O)c(O)c2)(C(=O)O)C[C@@H](O)[C@@H]1O`, the viability decrease (inhibition) is 6.5%.
On the same count and under the same terms, next, `CCCc1c2oc(C(=O)O)cc(=O)c2cc2c(=O)cc(C(=O)O)n(CC)c12`: 34.6%; `Nc1ccc(C(=O)N2CC3CC(CN(Cc4ccccc4)C3)C2)cc1`: 9.4%; `Nc1ccc(S(=O)(=O)NCc2ccccc2)cc1`: 37.6%.
Same read-out and setting: the figure for `Cc1ccccc1C(=O)Nc1ccc(C(=O)N2CCCC(N(C)C)c3ccccc32)cc1` (stereo not drawn) is 80.2% (active).
Consider `CCCCCCCCCCCCCCCC[N+](C)(C)Cc1ccccc1`, for which the viability decrease (inhibition) was 101% (active).
On the same count and under the same terms, the figure for `O=C(CCCCCCCCC#CI)Oc1ccccc1` is 68.3% (active); for `CCCCOC(=O)CCCCCCCCC(=O)OCCCC` it is -9.1%.
For `CCN1/C(=C/C=C/c2sc3ccccc3[n+]2CC)Sc2ccccc21`, the viability decrease (inhibition) was 103% (active).
Same read-out and setting: next, `CCN1CCCC1=O`: -20.4%; `CO[C@@H]1[C@@H](O[C@@H]2O[C@H](C)[C@@H](O[C@H]3C[C@@](C)(O)[C@@H](O)[C@H](C)O3)[C@H](N(C)C)[C@H]2O)[C@@H](CC=O)C[C@@H](C)[C@@H](O[C@@H]2CC[C@H](N(C)C)[C@@H](C)O2)/C=C/C=C/C[C@@H](C)OC(=O)C[C@H]1OC(C)=O`: 59.8% (active); `O=C1OC2(c3ccccc31)c1cc(Br)c(O)c(Br)c1Oc1c2cc(Br)c(O)c1Br`: 24.1%.
On to `CC(C)[C@H](N)C(=O)O`, for which the viability decrease (inhibition) is 11.9% (active).
Take `CCCCCC[C@@H](CCC)C(=O)O`: the viability decrease (inhibition) was 14%.
Still for that read-out and setting: next, `CC(=O)SCC(CC(=O)c1ccc(C)cc1)C(=O)O` (stereo not drawn): -19.1%; `OC1(c2ccc(Cl)cc2)CCNCC1`: 30.5%; `Oc1cc(O)cc(O)c1`: 21.1%.
On the same count and under the same terms, next, `CN(C)[C@@H]1C(=O)C(C(N)=O)=C(O)[C@@]2(O)C(=O)C3=C(O)c4c(O)cccc4C[C@H]3C[C@@H]12`: 100% (active).
As to `C#C[C@]1(O)CC[C@@H]2[C@@H]3CCC4=CCCC[C@@H]4[C@H]3C(=C)C[C@@]21CC`, the viability decrease (inhibition) was 102% (active).
On the same count and under the same terms, the figure for `CCc1cc2cc(OC)c(OC)cc2c(Cc2ccccc2)n1` is -9.7%; for `O=C1Nc2ccccc2C1(c1ccc(O)cc1)c1ccc(O)cc1` it is 38.2%; for `NC(=O)NS(=O)(=O)c1ccc(Cl)cc1` it is -13.4%.
On the same count and under the same terms, the figure for `O=Cc1ccc(O)c(O)c1O` is 78.5% (active).
The same measure, in the same setting: next, `O=C(Nc1ccc(Cl)cc1)Nc1ccc(Cl)c(C(F)(F)F)c1`: 102% (active); `CCOC(=O)C(C#N)=C(c1ccccc1)c1ccccc1`: 18.9%; `CCCCCOc1ccccc1/C(=C\SC)n1ccnc1`: 79.6% (active).
